The text below walks through data of the supplement of paper PMC6555819.

In this assay the test system is VDR:RXRa (NR concentration 270 nM, RXRa partner concentration 90 nM). As to the kind of experiment: PBM binding z-score (relative to random genomic background probes); higher = stronger binding; sequences stand for … in GC…GCGATTGACAGCGTAGAATGAAGG
On the procedure:
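Protein-binding microarray (Agilent 4x180K custom design, double-stranded 60-nt probes: 5' GC cap, 34-nt variable region, 24-nt constant primer region; full probe sequence given). Purified or IVT nuclear receptor:RXRα heterodimers (3:1 NR:RXRα, mostly 270:90 nM) or homodimers were incubated for 1 h in PBS with 2% milk and no ligand, then detected with Alexa488 antibodies. Fluorescence from o1-orientation probes (~5 replicates averaged) was converted to z-scores against 500 random hg19 background probes. Variable regions are seed direct-repeat (DR0–DR5) sites, all their single-nucleotide variants and half-site ablations.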
In turn, CGTCAACGTTCAACTAAGGTAACGTAAAGCACGC had a PBM binding z-score of 0.25.

CTAGGTAGGTTAAGGGGGTCATTCAGTTTGAAAG returned a PBM binding z-score of 7.24.

CTATGTAGGTTAAGGGGGTCATCCAGTTTGAAAG gave a PBM binding z-score of 7.32.

CAAACTAGGTCAAAGGTCAAAGCCGAGCCAACCA: the PBM binding z-score amounted to 6.79.

As for GATTACGGGTCAAAGGTTATAGCATGAATAGAAT, the PBM binding z-score was found to be 5.82.

Sequence CGTCCAAGGTCATAAGAGGTCAGTGAAGACAGAT gave a PBM binding z-score of 6.96.

Sequence CGTCCAAGGTCAATGCTAGCTCAGTGAAAGCATT gave a PBM binding z-score of 3.63.

CGAACTAGGTCAAAGGTCAGTGAAAGGCGACGTA showed a PBM binding z-score of 5.88.

For CCTTACGGGTCAAGGTTATATCACGGGTGGTACG, the PBM binding z-score stood at 3.49.

TTACCAAGGTTAAAGGTCGTTGATGCACGCCTTG had a PBM binding z-score of 4.55.

AGTCATAGTTCACTAGGTAACGTAAGATTCAGCT yielded a PBM binding z-score of 1.12.

Take CTATGTAAGTTAAGGGGGTCATTCAGTTTGAAAG: the PBM binding z-score is 6.67.

Regarding CGAACTAGGCCAAAGGACAGTGAAAGGCGACGTA, the PBM binding z-score was -0.722.

For CGAACTAGGTCAAAGGACAGTGACAGGCGACGTA, the PBM binding z-score stood at 1.47.

Sequence TAGCCTAGGTCATTCAGGGGCCAGAATAGAAAGC came in with a PBM binding z-score of 3.17.

Sequence ATCGAACGGTCGAGGTGAGTATAGAGAAAGGGAA returned a PBM binding z-score of -0.335.

For CGAGCTAGGTCAAAGGACAGTGAAAGGCGACGTA, the PBM binding z-score was 0.97.

Take CGAACTAAGTCATTGACAGGACAGTGAATAGTAA: the PBM binding z-score is -0.19.

On to AGTCAAAGTTCATCTAGGTAACGAAAGATATGCT, for which the PBM binding z-score came out at 4.81.

As to CGAACTAGGTCACAAGGACAGTGAAGAGGTTGGA, the PBM binding z-score stood at 1.83.

As to ACTAGTTGCTCAGCTGAGGTCACACACAATTCGG, the PBM binding z-score came to 3.65.

In turn, CAAACTAGGTCACAGAGGGCAAAGTCCGTGCGTA showed a PBM binding z-score of 7.09.

TAGCCTAGGTCATTTGGCCAGTATAGTACGCATC had a PBM binding z-score of 2.52.

AATACAGGGTCACTTGGCCAGAGTAGGTACGAAT displayed a PBM binding z-score of 4.36.

For the sequence CCTAGTTGGTCAGGAGGTCCCACACCGGATATGA, the PBM binding z-score was found to be 0.0687.

CCGAGTAGGTTGCGAGGGGGCATTCAGTGCGAAT: the PBM binding z-score came to 4.26.

In the case of CGTCCAAGGTCATAGGAGGTCACTGAAGACAGAT, the PBM binding z-score is 7.05.

In the case of CCTTACGGGTCACGGTTATAGCACGGGTGGTACG, the PBM binding z-score came out at 3.87.

TCGAATAGGTTACGGGGGCATTCAGGGATGAAGA had a PBM binding z-score of 4.6.

Regarding ACTAGCAGGCCAAGGGTGACTCAAGATTAGTCCG, the PBM binding z-score is -0.401.

The sequence TGAATGAGGTGAAAGATCAGGGAACGTGGCGTCG displayed a PBM binding z-score of 0.449.

Take CGAACTAGGTCAAAAGACAGTGAAAGGCGACGTA: the PBM binding z-score was determined as 0.721.

The sequence AAATGTAGGTTAGGGTCATTCAGAAAGTAGGGAA had a PBM binding z-score of 4.55.

As to CCTAGCAGGCCAGGTTCACTCAAGCATTTCGCTT, the PBM binding z-score came to 2.09.

As for CCGACTGGGGCAAAGGTTACCATGCTCAGTACGA, the PBM binding z-score was 1.64.

The sequence CGAACTAGGTCAGAGGACAGTGAAAGGCGACGTA showed a PBM binding z-score of 0.161.

The sequence GCTGCTAGGTCAACTGATGGTGAGCTAAAGCTCG displayed a PBM binding z-score of 1.13.

Sequence CAAACTAGGTCACAGAGGTCGAAGTCCGTGCGTA showed a PBM binding z-score of 6.75.

TTACGAAGGTGAAAGGTCGTTGATGCACGCCTTG yielded a PBM binding z-score of 3.25.

On to ATATGTAGGTTAGCTGGGGTCATTCCGACTAGGC, for which the PBM binding z-score came to 6.1.
